# According to PubChem BioAssay (NCATS):
# Where “and” joins values, the source holds several entries; their conditions need not be identical. Equal values may be shown once. Records with an inconclusive call do not appear. Where a call stands in place of a potency, no number is given. Calls of active or inactive are those of the source. Unless noted, calls come from the whole dose curve; as a rule, active = well fitted curve in the direction sought with a large enough effect; inconclusive = small, poorly fitted or top-dose-only effect, or another doubt; inactive = no such curve, though single readings can be large; an effect the other way counts as inactive or inconclusive.
# Tests used:
# [1] = P-glycoprotein substrates identified in KB-3-1 adenocarcinoma cell line, qHTS therapeutic library screen (AID 1346986); note: nearly all actives have a fitted effect of over 60% in size;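 note: potency is the fitted concentration of half-maximal effect; potency is for cytotoxicity meaning loss of cell viability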
# Outline: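 72 h cell-killing screen, 500 cells/well, CellTiter-Glo luminescence. Paired lines KB-3-1/KB-8-5-11; P-gp dependence checked by tariquidar co-treatment and HEK-293 MDR-19 versus empty-vector cells.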
# [2] = P-glycoprotein substrates identified in KB-8-5-11 adenocarcinoma cell line, qHTS therapeutic library screen (AID 1346987); note: nearly all actives have a fitted effect of over 65% in size; note: potency is the fitted concentration of half-maximal effect
# Outline: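 Luminescence from CellTiter-Glo, read 5 min after addition, quantified survival of KB-8-5-11 (P-gp-overexpressing) cells exposed to compounds for 72 h. AC50 was derived from concentration-response curves.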
# [3] = Primary qHTS for inhibitors of nuclear receptor binding SET domain protein 2 (NSD2) in an isogenic RCH-ACV NSD2 p.E1099K mutant (9B) (AID 1645876); note: nearly all actives have a fitted effect of over 70% in size; note: potency is the fitted concentration of half-maximal effect
# [4] = Primary qHTS for inhibitors of nuclear receptor binding SET domain protein 2 (NSD2) in an RCH-ACV wild type WT cells (2C) (AID 1645877); note: nearly all actives have a fitted effect of over 70% in size; note: potency is the fitted concentration of half-maximal effect
# [5] = target: Glutathione peroxidase 1 (Homo sapiens) (UniProt P07203); test: Primary qHTS Assay for Inhibitors of Recombinant Selenoprotein Glutathione Peroxidase 1 (GPX1) (AID 1845191); note: nearly all actives have a fitted effect of over 65% in size
# Outline: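 GPX1 10 nM, GR 100 nM, GSH 1 mM, NADPH 0.5 mM, CHP 0.5 mM (final). 30-min cpd preincubation, RT. Ex340/Em450 read t=0, t=15 min.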
# [6] = target: Phospholipid hydroperoxide glutathione peroxidase GPX4 (Homo sapiens) (UniProt P36969); test: Primary qHTS Assay for Inhibitors of Recombinant Selenoprotein Glutathione Peroxidase 4 (GPX4) (AID 1845192); settings: outcome: dose series up to 50 µM unless noted; note: series mostly up to about 50 µM; nearly all actives have a fitted effect of over 65% in size
# Outline: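 qHTS, GR-coupled: GPX4 200 nM + cpd 30 min RT → GSH 1 mM, NADPH 0.5 mM, GR 100 nM → CHP 0.5 mM start; fluor 340/450 at t0 and t15 min; no-enzyme wells as control.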
# [7] = qHTS drug screen for cell cycle checkpoint inhibitors in PARPi-resistant BRCA-mutant ovarian cancer cell lines. (AID 1963452; calls by dose curve); settings: PEO1/OlaR viability, CellTiter-Glo luminescence, 96 h, stronger effect = lower value
# Outline: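 PEO1, PEO4 and PEO1/OlaR ovarian cancer cells, 600 per well, exposed 96 h at 37C to a dilution series. Viability read by CellTiter-Glo luminescence, normalized to DMSO and empty wells; activity summarized as Z-AUC.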
# Glutathione peroxidase 1 (Homo sapiens), sequence (P07203 whole entry, looked up): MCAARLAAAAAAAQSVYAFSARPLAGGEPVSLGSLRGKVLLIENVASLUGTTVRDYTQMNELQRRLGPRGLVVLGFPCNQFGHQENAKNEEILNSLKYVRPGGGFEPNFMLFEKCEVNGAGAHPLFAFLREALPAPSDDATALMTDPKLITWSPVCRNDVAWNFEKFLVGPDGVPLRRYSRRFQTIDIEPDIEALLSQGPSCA
# Phospholipid hydroperoxide glutathione peroxidase GPX4 (Homo sapiens), sequence (P36969 whole entry, looked up): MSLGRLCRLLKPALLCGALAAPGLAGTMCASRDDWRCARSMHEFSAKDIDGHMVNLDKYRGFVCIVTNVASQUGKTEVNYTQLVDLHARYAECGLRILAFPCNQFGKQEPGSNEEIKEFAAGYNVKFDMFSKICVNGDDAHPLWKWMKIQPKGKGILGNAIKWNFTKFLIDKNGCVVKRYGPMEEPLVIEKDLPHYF
SMILES,Potency [1],Potency [2],Potency [3],Potency [4],Potency [5],Potency [6],Z-AUC [7],Z-AUC ([7]; measured here: PEO1 parental Z-AUC),Z-AUC ([7]; measured here: PEO4 Z-AUC)
CCCCCCCCCCCCCC#CC(=O)[C@@H]1COC(C)(C)N1C(=O)OC(C)(C)C,inactive,inactive,13 µM (active),16.4 µM (active),inactive,,,,
N#Cc1ccc(-c2c(-c3ncn[nH]3)sc(N3CCOCC3)c2C#N)c(F)c1,2.06 µM (active),5.8 µM (active),1.03 µM (active) and 934 nM (active),651 nM (active) and 1.18 µM (active),inactive,inactive,-1.04 (inactive),-1.47,-1.34
CC/C=C\CC1C(=O)CCC1CC(=O)OC (configuration not stated),inactive,inactive,inactive,inactive,inactive,,,,
CC(C)OC(=O)OCOP(=O)(COC(C)Cn1cnc2c(N)ncnc21)OCOC(=O)OC(C)C (configuration not stated),inactive,inactive,,inactive,,,,,
Oc1cccc(-c2nc(N3CCOCC3)c3sccc3n2)c1,5.17 µM (active),4.61 µM (active),1.3 µM (active),1.16 µM (active),inactive,,,,
